# In PMC10668032, “Altered binding affinity of SIX1-Q177R correlates with enhanced WNT5A and WNT pathway effector expression in Wilms tumor”:
# Over roughly 33,000 sequences, “e-score” has its median near -0.053; the highest 2% begin near 0.38. Shown is part of a subset that was picked to be rich in the highest values.
# Biological target: T1, SIX1 homeodomain (reference allele) (human, UniProt Q15475 108-198)
# T1 sequence: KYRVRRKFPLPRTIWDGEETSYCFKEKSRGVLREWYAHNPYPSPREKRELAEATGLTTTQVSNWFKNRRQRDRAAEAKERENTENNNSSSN
# Test: universal protein binding microarray; Universal all-10-mer PBM (8x60K, AMADID 030236), 300 nM GST-tagged protein, Alexa Fluor 488 anti-GST; buffer, salt, pH and temperature not stated (as in Berger); high values mean tight binding
# Conditions: protein: ivt; tags: N-terminal GST; dsDNA, one strand shown
# Summary of the method: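 Binding of GST-tagged homeodomains is given as 8-mer E-scores from the Universal PBM Analysis Suite. The proteins were produced by in vitro transcription/translation, quantified by anti-GST western blot against a recombinant GST standard curve, and applied in duplicate at 300 nM final concentration to universal 'all 10-mer' protein binding microarrays (8×60K format).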
row,Sequence,binding signal [E-score]
1,ATCCGGTA,0.318 ± 0.0245
2,ACACCGCG,0.283 ± 0.0738
3,GTATCTTA,0.312 ± 0.0466
4,GTCTGATA,0.294 ± 0.0149
5,CCCGATCA,0.347 ± 0.0408
6,GAGGATCC,0.366 ± 0.0159
7,ATATGGGC,0.326
8,CCGTAATA,0.205 ± 0.0335
9,GCAGATCC,0.272 ± 0.0482
10,ATAGCACA,0.169 ± 0.00707
11,GCTAATCC,0.208 ± 0.0144
12,ACGATAGC,0.217 ± 0.0418
13,ACACCACC,0.293 ± 0.0475
14,ATACCAGG,0.3772 ± 0.00332
15,ATAAATAT,0.168 ± 0.1
16,ACTAGCCG,0.183 ± 0.0569
17,GCGATACC,0.4835 ± 0.00434
18,AGATCGTA,0.237 ± 0.00569
19,CGGATATA,0.422 ± 0.00574
20,AATTGTGA,0.185 ± 0.0272
21,CGTTGATC,0.152 ± 0.0357
22,AAGGTATT,0.248 ± 0.0945
23,AAATACCT,0.173 ± 0.0423
24,GATCCATA,0.357 ± 0.0223
25,AGAATCCC,0.175 ± 0.0139
26,GGATCACA,0.4356 ± 0.00108

row,Sequence,binding signal [E-score]
1,ATCACGGA,0.288 ± 0.0444
2,GATCGACC,0.162 ± 0.12
3,GTGTCAAA,0.311 ± 0.019
4,TAACCCGA,0.213 ± 0.0195
5,AAGGATCT,0.267 ± 0.029
6,TATTGCGA,0.232 ± 0.0343
7,CTGTATCC,0.387 ± 0.0293
8,CATGAGAC,0.296 ± 0.000976
9,ATCTCAGG,0.164 ± 0.0156
10,GCAGATCA,0.369 ± 0.0161
11,CAGCGATC,0.265 ± 0.0201
12,CCTATATC,0.352 ± 0.0286
13,CGTATCGA,0.3978 ± 0.00377
14,AGGATCAG,0.368 ± 0.0142
15,CAGATCCG,0.322 ± 0.0638
16,ATCCCCCA,0.392 ± 0.0226
17,ATACTAGG,0.275 ± 0.02
18,AATACTCG,0.165 ± 0.0216
19,GATCCCCC,0.47 ± 0.0193
20,CATCCCCC,0.199 ± 0.0656
21,GGGGTAGA,0.158 ± 0.0407
22,TATACTGA,0.239 ± 0.00916
23,ATATAGCA,0.248 ± 0.0375
24,AATATCAA,0.225 ± 0.165
25,AACGACAC,0.276 ± 0.0085
26,CGATATCG,0.439 ± 0.0105

row,Sequence,binding signal [E-score]
1,AGATCACG,0.306 ± 0.0143
2,ATCCATAC,0.31 ± 0.0347
3,GATCTTCC,0.2463 ± 0.00105
4,ACAGATCG,0.2347 ± 0.00197
5,GTATCCTA,0.409 ± 0.00666
6,CGATCCGA,0.396 ± 0.0357
7,TATCCGGA,0.3912 ± 0.000898
8,GATAATGA,0.174 ± 0.0154
9,AATCCATA,0.214 ± 0.0274
10,AAATCCGG,0.244 ± 0.0271
11,GATCATGA,0.273 ± 0.0126
12,CTACTATA,0.153 ± 0.00888
13,ATACGTAT,0.421 ± 0.00632
14,ATAAGCAG,0.173 ± 0.00802
15,ACGTATAG,0.189 ± 0.0603
16,GGACACCC,0.372 ± 0.033
17,ATCATGCC,0.244 ± 0.0171
18,CCTGTATC,0.365 ± 0.02
19,TACTGCTA,0.189 ± 0.0325
20,ATCATTCG,0.294 ± 0.00745
21,ACTATCCT,0.318 ± 0.0157
22,GCCTATCA,0.289 ± 0.00848
23,AACCGTAT,0.275 ± 0.0195
24,ATCCGGTC,0.318 ± 0.00861
25,ATCACTAA,0.166 ± 0.051
26,TATCAGGA,0.397 ± 0.00041

row,Sequence,binding signal [E-score]
1,GATCCGTA,0.383 ± 0.00781
2,GAAACACC,0.189 ± 0.0066
3,GTGGTATA,0.3 ± 0.0344
4,CATACCCA,0.208 ± 0.066
5,ACCTATCT,0.195 ± 0.01
6,ATCACACG,0.256 ± 0.0276
7,CGTGACAC,0.2472 ± 0.00208
8,CGGGTGTC,0.439 ± 0.025
9,CCCGATAC,0.438 ± 0.0253
10,AAGGTATC,0.472 ± 0.0103
11,ATCCTAAA,0.184 ± 0.0231
12,ATCAACAA,0.222 ± 0.0259
13,GATCCTCC,0.381 ± 0.0158
14,GTATACAC,0.371 ± 0.00578
15,CCCAGATA,0.302 ± 0.0141
16,CATCTCAG,0.227 ± 0.014
17,ATCGCAAC,0.198 ± 0.0486
18,TAGATCCA,0.227 ± 0.0321
19,AATATGTG,0.197 ± 0.0339
20,CAGATCGA,0.277 ± 0.0349
21,GACACTCC,0.258 ± 0.0239
22,ATATGTAC,0.244 ± 0.0293
23,AGATAGTG,0.152 ± 0.0589
24,TATCGAAA,0.345 ± 0.0543
25,TATCAAAA,0.342 ± 0.1
26,CCAGTATC,0.407 ± 0.0315

row,Sequence,binding signal [E-score]
1,ATACCCAC,0.392
2,GTGTCGCA,0.173 ± 0.106
3,ATCATTTA,0.193 ± 0.0974
4,ATCTAGCC,0.18 ± 0.0214
5,CGCCGATC,0.258 ± 0.0126
6,TCTCACCA,0.259 ± 0.00728
7,GCAAGATA,0.17 ± 0.0455
8,AGACCGAT,0.179 ± 0.0125
9,TCATATCA,0.418 ± 0.0507
10,AGGTATCC,0.461 ± 0.0111
11,ATATCTGA,0.356 ± 0.0383
12,ATACACAT,0.289 ± 0.00303
13,GCGGTGTA,0.336 ± 0.0311
14,CGATACCC,0.4916 ± 0.00317
15,ACGATACT,0.439 ± 0.00647
16,GCGTGATA,0.437 ± 0.0364
17,AGATTGAT,0.221 ± 0.0674
18,ATACTTAC,0.218 ± 0.0954
19,GAGCGATC,0.279 ± 0.0379
20,ATTAACAC,0.258 ± 0.0441
21,GATACAGC,0.395 ± 0.00544
22,CCCGTCTC,0.205 ± 0.0534
23,ATCCCCCG,0.403 ± 0.00588
24,ATACGGGC,0.278 ± 0.0276
25,ATACGTCC,0.24 ± 0.0851
26,CCTATTGA,0.187 ± 0.0453

row,Sequence,binding signal [E-score]
1,TACTATCA,0.325 ± 0.0557
2,AACTGATC,0.286 ± 0.0372
3,CTCTGATA,0.312 ± 0.08
4,AGGTGTAT,0.377 ± 0.0149
5,ACCGATCA,0.2912 ± 0.000771
6,TCGTATAA,0.194 ± 0.0979
7,CATAATAC,0.34 ± 0.0222
8,TAATCCTA,0.215 ± 0.0252
9,GATATTAA,0.31 ± 0.0894
10,ATTAGTGA,0.152 ± 0.0306
11,CGATATGA,0.311 ± 0.0729
12,CCAATCCG,0.224 ± 0.0167
13,ACTCAGGG,0.266 ± 0.0829
14,ATCACCCC,0.302 ± 0.0208
15,AGCGGTAT,0.3428 ± 0.000445
16,CCGTATTA,0.322 ± 0.00404
17,ATCCTTGG,0.189 ± 0.0361
18,ACCCCCCG,0.168 ± 0.0136
19,TATATAAA,0.197 ± 0.00308
20,ACTATCCG,0.35 ± 0.00425
21,CACTCCGG,0.195 ± 0.0209
22,CCATATCC,0.424
23,GAGAGATA,0.323 ± 0.0528
24,AGATATAT,0.337 ± 0.0754
25,AGATACCA,0.422 ± 0.0101
26,TACCGCGA,0.25 ± 0.0197

row,Sequence,binding signal [E-score]
1,ATACGCCG,0.277 ± 0.0315
2,CATACATG,0.154 ± 0.0235
3,GTATCGCA,0.431 ± 0.0148
4,TATACCCA,0.401 ± 0.0193
5,AGCGGGAT,0.289 ± 0.0282
6,AGGTATTG,0.29 ± 0.0429
7,GCGATCAC,0.354 ± 0.0376
8,AGGTGTAA,0.165 ± 0.116
9,CCGCGGTA,0.194 ± 0.102
10,AGATCATA,0.323 ± 0.00987
11,GTACACCA,0.233 ± 0.039
12,GGATCCAC,0.317 ± 0.0719
13,ATATCCGC,0.43 ± 0.0222
14,TATATCCA,0.335 ± 0.0312
15,ATCCCTAC,0.307 ± 0.0295
16,ACGATCAC,0.177 ± 0.0336
17,GTATATCA,0.429 ± 0.0166
18,ACAAGGTA,0.192 ± 0.0136
19,ATCAAGTA,0.234 ± 0.0311
20,GATCGGGA,0.314 ± 0.0357
